# Measured values: PMC13541613, “GHT-SELEX demonstrates unexpectedly high intrinsic sequence specificity and complex DNA binding of many human transcription factors”
# Molecular target: ZNF721 DBD2 (Homo sapiens, UniProt Q8TF20-2 395-923)
# Assay: HT-SELEX; 20 mM HEPES pH 7, 140 mM KCl, 5 mM NaCl, 1 mM K2HPO4, 2 mM MgSO4, 100 uM EGTA, ZnSO4, 0.1% Tween20; room temperature, 1 h; high values mean tight binding
# Conditions: protein: ivt; tags: eGFP (N-terminal); dsDNA, one strand shown
# How it was run: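 Full-length or DNA-binding-domain forms of a tagged transcription factor were produced in HEK293 lysate or cell-free extract and immobilised on beads. Incubation with a randomized 40-base DNA library ran for 1 h at room temperature in HEPES/KCl low-stringency buffer with Tween20, after which bound DNA was washed, heat-eluted, PCR-amplified over successive cycles and Illumina-sequenced. Binding strength is given as the relative k-mer count in selected reads, higher for tighter binding.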
# Chain of ZNF721 DBD2 (Q8TF20 383-911): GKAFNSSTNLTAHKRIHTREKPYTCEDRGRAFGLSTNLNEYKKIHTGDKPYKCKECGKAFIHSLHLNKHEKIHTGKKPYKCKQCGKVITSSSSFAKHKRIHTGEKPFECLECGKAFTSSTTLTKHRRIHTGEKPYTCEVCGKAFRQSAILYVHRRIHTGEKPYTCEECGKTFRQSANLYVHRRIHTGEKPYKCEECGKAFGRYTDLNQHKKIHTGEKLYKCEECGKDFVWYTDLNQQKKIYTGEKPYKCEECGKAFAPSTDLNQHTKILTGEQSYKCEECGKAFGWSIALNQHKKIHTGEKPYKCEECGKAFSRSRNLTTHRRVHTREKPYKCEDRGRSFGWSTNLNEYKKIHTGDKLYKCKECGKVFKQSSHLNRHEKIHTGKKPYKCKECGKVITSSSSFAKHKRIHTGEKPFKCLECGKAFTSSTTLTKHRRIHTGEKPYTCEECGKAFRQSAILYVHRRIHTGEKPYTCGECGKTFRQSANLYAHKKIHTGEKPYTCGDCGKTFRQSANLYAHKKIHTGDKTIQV
row,Sequence,binding signal [relative 10-mer count]
1,CCCCACCCAC,0.00587
2,CTTCATACAC,0.00132
3,CCACCCTACC,0.00839
4,CAGGGGTGGG,0.00419
5,CATACCCAAA,0.0665
6,CCGCGCCCCC,0.0018
7,CCCCCCTCCA,0.0024
8,GCAGCATACC,0.158
9,CACCCCCACA,0.00779
10,CCCCTCACCC,0.00503
11,CCCAACCCCC,0.00168
12,ACAAAAAAGC,0.0647
13,CTCCCCACCA,0.00587
14,AAAAAGCAGC,0.477
15,CTCCCCCCAC,0.00419
16,CAACCCCACC,0.00384
17,CATCCCACCC,0.00563
18,CCCCGCTCCC,0.00108
19,CACCCCGCCA,0.00455
20,CCACCCACCA,0.00791

row,Sequence,binding signal [relative 10-mer count]
1,CGCCCACCCC,0.00252
2,TCCCCCACCA,0.00407
3,CACCCTCCCA,0.00443
4,CCAACCACCC,0.00312
5,CGTCCCCCAC,0.00407
6,AAAAAAAAAG,0.0982
7,ACCCCCTCCC,0.00503
8,AAGTGTATCC,0.00503
9,AAGCTATCCC,0.0012
10,GCCCTCCCCC,0.00911
11,CCCATCCCCC,0.00312
12,CCCCCCCACC,0.00791
13,CCCACCTACC,0.00659
14,CCCCACACCC,0.00443
15,CTCCCTCCCC,0.00312
16,AGCGTCTCCA,0.388
17,CCCCCACCAA,0.00443
18,AGCATACCCC,0.146
19,TAAAAAAGCA,0.114
20,CACCCCCAAC,0.0114
